From PubChem BioAssay (Tox21) come the findings set out here.

Values without a mark were called inactive. Records with an inconclusive call do not appear. Activity calls are given as the source filed them. Unless noted, the call rests on the fitted dose curve; in most records, active means well fitted curve in the direction sought with a large enough effect in the repeat runs; inconclusive means weak or mixed curves; inactive means no such curve, though single readings can be large; an effect the other way counts as inactive or inconclusive.

Assay [1] is described as follows: A CellTox Green Cytotoxicity Assay to monitor cytotoxicity in HepG2 cells - 24 hour (AID 1224878). Further: nearly all actives have a fitted effect of over 45% in size. The gist of the method: (§1)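 Fluorescent DNA-binding dye, 600 HepG2 cells/well, 5 h preincubation then compound in DMSO; same plates read at 0–40 h, 37 C.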
Assay [2] can be described thus: A CellTox Green Cytotoxicity Assay to monitor cytotoxicity in HepG2 cells - 40 hour (AID 1224879). Further: nearly all actives have a fitted effect of over 40% in size. Further: potency means the concentration at half of the fitted maximal effect. The method, boiled down:
as §1

Assay [3] is described as follows: qHTS RealTime-Glo MT Cell Viability Assay in HEK293 cells - 0 hour (AID 1224880). Further: top concentration of the series differs between compounds; nearly all actives have a fitted effect of over 45% in size. The method, boiled down: (§2)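 Measured as luminescence from the same continuously cultured HEK293 wells at successive time points (0, 8, 16, 24, 32, 40 h) after compound addition. Reagent present from seeding; dosing at 5 h; incubation 37 C.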
The nature of assay [4]: A CellTox Green Cytotoxicity Assay to monitor cytotoxicity in HEK293 cells - 32 hour (AID 1224881). Further: nearly all actives have a fitted effect of over 40% in size. The gist of the method:
(§3)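 Homogeneous no-lysis format: HEK293 cell suspension mixed with CellTox Green reagent, seeded, incubated 5 h at 37 C/5% CO2, then dosed by pintool with compound in DMSO.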

Assay [5] is described as follows: A CellTox Green Cytotoxicity Assay to monitor cytotoxicity in HepG2 cells - 0 hour (AID 1224882). Further: nearly all actives have a fitted effect of over 35% in size. The method, boiled down: as §1
Assay [6] in a line: A CellTox Green Cytotoxicity Assay to monitor cytotoxicity in HepG2 cells - 32 hour (AID 1224883). Further: nearly all actives have a fitted effect of over 50% in size. The gist of the method:
as §1

Assay [7] in a line: A CellTox Green Cytotoxicity Assay to monitor cytotoxicity in HEK293 cells - 8 hour (AID 1224884). Further: nearly all actives have a fitted effect of over 35% in size. The method, boiled down: as §3
A short description of assay [8]: qHTS RealTime-Glo MT Cell Viability Assay in HEK293 cells - 8 hour (AID 1224887). Further: top concentration of the series differs between compounds; nearly all actives have a fitted effect of over 50% in size. The gist of the method: as §2
Assay [9] in a line: A CellTox Green Cytotoxicity Assay to monitor cytotoxicity in HEK293 cells - 16 hour (AID 1224888). Further: nearly all actives have a fitted effect of over 35% in size. The gist of the method: as §3
A short description of assay [10]: qHTS RealTime-Glo MT Cell Viability Assay in HepG2 cells - 0 hour (AID 1224889). Further: nearly all actives have a fitted effect of over 50% in size. The method, boiled down:
(§4)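 HepG2 suspension premixed with RealTime-Glo reagents is plated at 600 cells per well and left 5 h at 37 C/5% CO2. Compounds in DMSO then go in, and bioluminescence reflecting viable cell number is recorded over 40 h.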
Background: qHTS replaces the single test concentration by a dilution series.

Assay [11] in a line: A CellTox Green Cytotoxicity Assay to monitor cytotoxicity in HepG2 cells - 8 hour (AID 1224890). Further: nearly all actives have a fitted effect of over 45% in size. The method, boiled down:
as §1

A short description of assay [12]: qHTS assay to identify small molecule antagonists of the estrogen receptor alpha (ER-alpha) signaling pathway using the BG1 cell line in the presence of 0.1 nM 17-beta-estradiol - cell viability counter screen (AID 1259241). Further: nearly all actives have a fitted effect of over 40% in size. The gist of the method: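 Viability in VM7Luc4E2 cells after 22 hr compound exposure under 0.1 nM 17beta-estradiol stimulation, by CellTiter-Fluor.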

Assay [13] can be described thus: qHTS assay to identify small molecule antagonists of the androgen receptor (AR) signaling pathway using the MDA cell line in the presence of 0.5 nM R1881 - cell viability counter screen (AID 1259242). Further: nearly all actives have a fitted effect of over 45% in size. The method, boiled down:
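Human breast carcinoma MDA-kb2 cells, cultured without CO2, receive compounds alongside 0.5 nM (final) R1881 agonist. After 16 hr at 37C, viability is taken as live-cell protease signal.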

Assay [14] concerns the target Estrogen receptor (Homo sapiens) (UniProt P03372). In words: qHTS assay to identify small molecule antagonists of the estrogen receptor alpha (ER-alpha) signaling pathway using the BG1 cell line in the presence of 0.1 nM 17-beta-estradiol (AID 1259244). Further: nearly all actives have a fitted effect of over 50% in size. The gist of the method: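 Seeding of stripped-serum-adapted VM7Luc4E2 cells, 24 h attachment, compound transfer, then 0.1 nM final 17beta-estradiol; after 22 h incubation, ONE-Glo reagent and luminescence reading.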

Assay [15] in a line: qHTS assay to identify small molecule phospholipidosis (PLD) inducers (AID 1259344; active means well fitted curve in the direction sought with a large enough effect; an effect the other way counts as inactive or inconclusive). The gist of the method:
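Accumulated phospholipid, stained red by LipidTOX during 24 h compound treatment of HepG2 cells at 37 C, is quantified from images as pit number and intensity, normalised per cell using Hoechst-stained nuclei.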

Assay [16] is described as follows: qHTS assay to identify small molecule HDAC inhibitors (AID 1259364). The gist of the method: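 After a 2 hr compound incubation (37C, 5% CO2), HCT-116 cells seeded at 1,500/well the day before received HDAC-Glo reagent; signal read as luminescence after 30 min at room temperature.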
A short description of assay [17]: qHTS assay to identify small molecule HDAC inhibitors - cell viability counter screen (AID 1259365). The gist of the method:
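Cytotoxicity was gauged in wild-type HCT-116 cells after a brief 2hr treatment with DMSO-dissolved compounds at 37C and 5% CO2, using CellTiter-Glo luminescence developed for 30min at room temperature.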

Assay [18] in a line: qHTS RealTime-Glo MT Cell Viability Assay in HEK293 cells - 24 hour (AID 1224886). The method, boiled down: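 Reads taken at 0, 8, 16, 24, 32 and 40 h from the same wells. HEK293 cells (600/well) carried RealTime-Glo reagents from seeding, with compound added after a 5 h settle at 37 C.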
Assay [19] has as its target Androgen receptor (Homo sapiens) (UniProt P10275). In words: qHTS assay to identify small molecule antagonists of the androgen receptor (AR) signaling pathway using the MDA cell line in the presence of 0.5 nM R1881 (AID 1259243). Further: nearly all actives have a fitted effect of over 50% in size. The gist of the method:
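Cells: MDA-kb2 (MMTV-luc). Stimulus: 0.5 nM R1881. Time: 16 hr, 37C, no CO2. Detection: ONE-Glo luminescence after 30 min at RT.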

Assay [20] in a line: qHTS RealTime-Glo MT Cell Viability Assay in HepG2 cells - 16 hour (AID 1224885). Further: nearly all actives have a fitted effect of over 50% in size. The method, boiled down: as §4

Sequence of Estrogen receptor (Homo sapiens) (P03372 whole entry, looked up): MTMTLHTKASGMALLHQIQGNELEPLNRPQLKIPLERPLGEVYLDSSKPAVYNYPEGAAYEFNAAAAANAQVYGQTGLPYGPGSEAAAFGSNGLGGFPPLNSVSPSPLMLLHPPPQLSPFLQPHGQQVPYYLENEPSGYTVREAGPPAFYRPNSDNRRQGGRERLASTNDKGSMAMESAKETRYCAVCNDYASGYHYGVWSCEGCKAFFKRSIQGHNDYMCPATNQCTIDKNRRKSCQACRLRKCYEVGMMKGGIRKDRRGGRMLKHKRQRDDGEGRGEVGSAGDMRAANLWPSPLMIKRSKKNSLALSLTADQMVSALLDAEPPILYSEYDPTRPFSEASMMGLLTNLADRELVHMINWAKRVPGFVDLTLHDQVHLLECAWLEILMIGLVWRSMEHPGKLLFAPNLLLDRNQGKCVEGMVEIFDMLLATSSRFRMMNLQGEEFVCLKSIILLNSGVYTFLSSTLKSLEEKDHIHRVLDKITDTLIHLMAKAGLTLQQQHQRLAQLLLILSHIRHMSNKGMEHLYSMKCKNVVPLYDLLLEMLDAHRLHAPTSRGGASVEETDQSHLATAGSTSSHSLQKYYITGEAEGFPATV
Sequence of Androgen receptor (Homo sapiens) (P10275 whole entry, looked up): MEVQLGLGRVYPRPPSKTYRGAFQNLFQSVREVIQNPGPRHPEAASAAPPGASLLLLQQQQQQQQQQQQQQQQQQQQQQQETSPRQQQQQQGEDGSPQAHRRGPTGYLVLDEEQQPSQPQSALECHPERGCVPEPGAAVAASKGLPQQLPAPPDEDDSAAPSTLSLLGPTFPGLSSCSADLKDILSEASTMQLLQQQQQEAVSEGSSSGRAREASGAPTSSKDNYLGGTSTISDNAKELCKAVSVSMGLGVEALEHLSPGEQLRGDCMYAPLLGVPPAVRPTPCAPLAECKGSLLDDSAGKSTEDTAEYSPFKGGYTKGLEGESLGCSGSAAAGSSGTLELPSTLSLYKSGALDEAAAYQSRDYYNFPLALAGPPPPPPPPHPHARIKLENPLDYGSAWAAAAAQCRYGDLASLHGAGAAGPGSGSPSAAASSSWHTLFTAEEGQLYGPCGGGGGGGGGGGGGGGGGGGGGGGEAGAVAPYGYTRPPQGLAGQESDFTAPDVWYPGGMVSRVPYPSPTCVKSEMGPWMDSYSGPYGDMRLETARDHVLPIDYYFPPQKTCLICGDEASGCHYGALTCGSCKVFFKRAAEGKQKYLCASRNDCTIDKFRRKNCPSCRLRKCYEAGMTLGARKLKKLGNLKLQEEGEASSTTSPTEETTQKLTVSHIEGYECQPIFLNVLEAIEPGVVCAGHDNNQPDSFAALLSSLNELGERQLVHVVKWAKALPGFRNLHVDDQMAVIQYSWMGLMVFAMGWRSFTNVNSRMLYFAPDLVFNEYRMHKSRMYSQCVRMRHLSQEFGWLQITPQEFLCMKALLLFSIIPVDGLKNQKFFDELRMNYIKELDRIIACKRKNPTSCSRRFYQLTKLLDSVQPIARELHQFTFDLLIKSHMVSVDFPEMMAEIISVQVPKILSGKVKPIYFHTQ

In the case of `Cc1ccc(S(=O)(=O)NC(=O)NN2CC3CCCC3C2)cc1` (stereo not drawn), the Potency entry in assay [1], in assay [2], in assay [3], in [4], in assay [5] and in assay [6] was “inactive” in each case. Further, the Potency result in assay [7], in assay [9], in assay [10], in assay [11], in [15] and in [16] was “inactive” in each case. Besides, the outcome in assay [8], in [12], in assay [13], in [14] and in [17] was inactive.
For `COC(=O)c1cc(Cl)c(NC(C)=O)cc1OC`, the Potency result in [1], in [2], in assay [3], in assay [4], in assay [5] and in assay [6] was “inactive” in each case. Besides, the Potency result in assay [7], in assay [9], in assay [10], in assay [11], in assay [19] and in assay [16] was “inactive” in each case. Further, the result in [18], in assay [8], in assay [12], in assay [13] and in [17] was inactive.
With `CCCCCCCCS(=O)(=O)O`, the Potency entry in [1], in [2], in assay [3], in assay [4], in [5] and in [6] was “inactive” throughout. Also, the Potency entry in assay [7], in [9], in assay [10], in [11] and in assay [16] was “inactive” each time. Also, the result in assay [20], in assay [8], in assay [12] and in [13] was inactive.
On to `CCCCCCCCCCCC(C)=O`, for which the Potency result in [1], in assay [2], in [3], in assay [4], in assay [5] and in assay [6] was “inactive” each time. Besides, the Potency result in [7], in assay [9], in [10], in assay [11] and in [16] was “inactive” each time. The compound was called inactive in [18], in assay [8], in assay [12], in [13], in [14] and in assay [17].
On to `Cc1nc2ccc(Cl)cc2[nH]1`, for which the Potency result in [1], in assay [2], in assay [3], in assay [4], in assay [5] and in assay [6] was “inactive” in each case. Besides, the Potency entry in assay [7], in assay [9], in [10] and in assay [11] was “inactive” throughout. Besides, the result in assay [18], in [8], in assay [12], in [13] and in assay [17] was inactive.
For the compound `OCCC(F)(F)C(F)(F)C(F)(F)C(F)(F)C(F)(F)C(F)(F)F`, the Potency entry in assay [1], in assay [2], in [3], in [4], in assay [5] and in [6] was “inactive” each time. In addition, the Potency entry in assay [7], in [9], in [10] and in assay [11] was “inactive” throughout. For the same compound, the outcome in assay [20], in assay [8], in assay [12], in assay [13], in assay [14] and in [17] was inactive.
In the case of `CCCCN=C(N)N=C(N)N`, the Potency result in [1], in assay [2], in assay [3], in [4], in assay [5] and in [6] was “inactive” in each case. The Potency entry in assay [7], in assay [9], in [10], in assay [11] and in [15] was “inactive” throughout. Further, the compound was called inactive in [18], in assay [8], in assay [12], in assay [13] and in assay [17].
On to `CC(C)OC(=O)C(C(=O)OC(C)C)=C1SC=CS1`, for which the Potency result in assay [1], in [2], in assay [3], in [4], in assay [5] and in assay [6] was “inactive” each time. For the same compound, the Potency result in [7], in [9], in assay [10], in assay [11], in [19] and in assay [15] was “inactive” each time. Besides, the Potency result in [16] was “inactive”. Moreover, the compound was classed as inactive in assay [20], in assay [12], in [13] and in assay [17].
As for `CCOCCOCCOC(C)=O`, the Potency entry in assay [1], in [2], in [3], in assay [4], in assay [5] and in [6] was “inactive” each time. For the same compound, the Potency entry in [7], in assay [9], in assay [10] and in assay [16] was “inactive” each time. The outcome in assay [18], in assay [8], in assay [12], in assay [13] and in [17] was inactive.
`CCCCCCCCCCCBr`: the Potency entry in assay [1], in assay [2], in [3], in [4], in assay [5] and in assay [6] was “inactive” each time. Further, the Potency entry in [7], in assay [9] and in assay [10] was “inactive” throughout. For the same compound, the compound was called inactive in assay [20], in assay [8], in assay [12], in [13], in assay [14] and in assay [17].
Turning to `CC(C)C[P+](C)(CC(C)C)CC(C)C`, the Potency result in [1], in assay [2], in assay [3], in assay [5], in assay [6] and in assay [7] was “inactive” each time. For the same compound, the Potency entry in assay [9], in [10], in assay [11] and in [16] was “inactive” throughout. Besides, the outcome in [20], in [8], in assay [12], in assay [13], in [14] and in [17] was inactive.
Take `CCC(=O)OCCOc1ccccc1`: the Potency entry in assay [1], in assay [2], in assay [3], in assay [4], in assay [5] and in assay [6] was “inactive” throughout. For the same compound, the Potency entry in [7], in [9], in assay [10] and in assay [16] was “inactive” each time. The result in [18], in assay [8], in assay [12], in assay [13] and in [14] was inactive.
As for `CCCCS`, the Potency entry in [1], in assay [2], in assay [3], in assay [5], in assay [6] and in assay [7] was “inactive” throughout. Moreover, the Potency entry in assay [10] and in assay [16] was “inactive” each time. In addition, the outcome in assay [20], in assay [18], in assay [8], in assay [12], in assay [13] and in [14] was inactive. Moreover, the result in assay [17] was inactive.
With `O=C1CCCc2c(O)cccc21`, the Potency result in assay [1], in assay [3], in assay [4], in [5], in assay [7] and in assay [9] was “inactive” each time. Further, the Potency entry in assay [10], in [11], in [19] and in [16] was “inactive” throughout. In addition, the Potency in assay [2] was 9.52 µM (active). Further, the compound was classed as inactive in assay [20], in [8], in assay [12], in assay [13], in [14] and in [17].
